Molecules are shown by their SMILES. Where a name gives a salt, the structure may show the parent alone. Unmarked numbers belong to inactive results.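 The calls were made as follows: for the amine columns active = adjusted P below 0.05 in both replicates with a change the same way and a mean fold change under 0.8 or over 1.25; inactive = the rest.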

The first experiment has as its system Klebsiella aerogenes DSM 30053. Briefly: fold change of Putrescine concentration vs plate DMSO controls (fold change (ratio)); higher = more amine produced, active = hit call of the paper (significant change in both replicates, either direction). The following applies: incubation time: 27 h, anaerobic, 37 °C. An outline of the steps: (§1)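 Amine values are fold changes relative to DMSO-only wells on the same plate. They derive from 27 h, 37 °C anaerobic mGAM cultures of four gut bacterial strains in 80 µL wells, dosed at 20 µM final, or 50 µM final for sweeteners. Extraction of the whole culture, LC–triple-quadrupole MS in dynamic MRM mode, external calibration curves and within-batch drift correction were used, with 2 biological replicates averaged.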
As to `N#Cc1cc(NC(=O)C(=O)O)c(Cl)c(NC(=O)C(=O)O)c1` [Lodoxamide] (20 µM), the “fold change of Putrescine concentration” value is 1.01.

On to `O=P(O)(O)C(Cl)(Cl)P(=O)(O)O` [Clodronate disodium] (20 µM), for which the “fold change of Putrescine concentration” value was 1.02. Take `CC(=O)N[C@@H](CCC(N)=O)C(=O)O` [Acetyl-L-glutamine] (20 µM): the “fold change of Putrescine concentration” value is 1. `CC(=O)N(CC(O)CO)c1c(I)c(C(=O)NCC(O)CO)c(I)c(C(=O)NCC(O)CO)c1I` (configuration not stated) [Iohexol] (20 µM): the “fold change of Putrescine concentration” value is 0.997. For the molecule `Cc1cc2nc3c(=O)[nH]c(=O)nc-3n(C[C@H](O)[C@H](O)[C@H](O)CO)c2cc1C` [Riboflavine] (20 µM), the “fold change of Putrescine concentration” value is 0.964. Take `CC(=O)CC(c1ccc([N+](=O)[O-])cc1)c1c(O)c2ccccc2oc1=O` (configuration not stated) [Acenocoumarol] (20 µM): the “fold change of Putrescine concentration” value was 0.989. On the same count and under the same terms, then `O=C1CCc2ccc(OCCCCN3CCN(c4cccc(Cl)c4Cl)CC3)cc2N1` [Aripiprazole] (20 µM), with 1.01; and `Nc1nc(/C(=C/CC(=O)O)C(=O)N[C@@H]2C(=O)N3C(C(=O)O)=CCS[C@H]23)cs1` [Ceftibuten] (20 µM), with 1.04; and `C=C(CC)C(=O)c1ccc(OCC(=O)O)c(Cl)c1Cl` [Ethacrynic acid] (20 µM), with 1.03. With `C[C@H](N[C@@H](CCc1ccccc1)C(=O)O)C(=O)N1CCC[C@H]1C(=O)O` [Enalaprilat dihydrate] (20 µM), the “fold change of Putrescine concentration” value was 1.01.

As for `O=C1c2ccccc2S(=O)(=O)N1CCCCN1CCN(c2ncccn2)CC1` [Ipsapirone] (20 µM), the “fold change of Putrescine concentration” value is 0.997. Regarding `Cn1c(=O)c2c(ncn2CC2OCCO2)n(C)c1=O` [Doxofylline] (20 µM), the “fold change of Putrescine concentration” value was 1.01.

Another experiment relates to Escherichia coli IAI1. Briefly: fold change of Cadaverine concentration vs plate DMSO controls (fold change (ratio)); higher = more amine produced, active = hit call of the paper (significant change in both replicates, either direction). As to conditions: incubation time: 27 h, anaerobic, 37 °C. The gist of the method:
as §1
For `CC(=O)S[C@@H]1CC2=CC(=O)CC[C@]2(C)[C@H]2CC[C@@]3(C)[C@@H](CC[C@@]34CCC(=O)O4)[C@H]12` [Spironolactone] (20 µM), the “fold change of Cadaverine concentration” value is 1.02. With `COC(=O)C1=C(C)NC(C)=C(C(=O)OCCN2CCN(C(c3ccccc3)c3ccccc3)CC2)C1c1cccc([N+](=O)[O-])c1` (configuration not stated) [Manidipine Dihydrochloride] (20 µM), the “fold change of Cadaverine concentration” value was 1.01. Still for that read-out and setting: with `CC(=O)NS(=O)(=O)c1ccc(NC(=O)c2ccccc2C(=O)O)cc1` [Phthalylsulfacetamide] (20 µM) the figure was 1.02; with `CN(C/C=C/C#CC(C)(C)C)Cc1cccc2ccccc12` [Terbinafine] (20 µM), 0.987. The same measure, in the same setting: then `Nc1nc2[nH]cnc2c(=S)[nH]1` [Tioguanine] (20 µM), with 0.871. Take `CC(=O)OCC(=O)[C@@]12N=C(C)O[C@@H]1C[C@H]1[C@@H]3CCC4=CC(=O)C=C[C@]4(C)[C@H]3[C@@H](O)C[C@@]12C` [Deflazacort] (20 µM): the “fold change of Cadaverine concentration” value was 0.993. In the case of `CCCCOCCOCCOCc1cc2c(cc1CCC)OCO2` [Piperonyl butoxide] (20 µM), the “fold change of Cadaverine concentration” value was 0.972.

On to `O=C(Cn1ccnc1[N+](=O)[O-])NCCO` [Etanidazole] (20 µM), for which the “fold change of Cadaverine concentration” value is 1.02. Regarding `CCN(CC)CCNC(=O)c1cc(Cl)c(N)cc1OC` [Metoclopramide monohydrochloride] (20 µM), the “fold change of Cadaverine concentration” value is 0.826. As to `CCN(CC)CCNC(C(=O)OCCC(C)C)c1ccccc1` (configuration not stated) [Camylofine chlorhydrate] (20 µM), the “fold change of Cadaverine concentration” value is 0.985.

Consider `Cc1cc(C)nc(NS(=O)(=O)c2ccc(N)cc2)n1` [Sulfamethazine sodium salt] (20 µM), for which the “fold change of Cadaverine concentration” value was 0.986. With `C/C(O)=C(\C#N)C(=O)Nc1ccc(C(F)(F)F)cc1` [Teriflunomide] (20 µM), the “fold change of Cadaverine concentration” value was 1.09.

In the case of `NC[C@@H]1O[C@@H](O[C@H]2[C@H](O)[C@@H](O[C@H]3O[C@H](CO)[C@@H](O)[C@H](N)[C@H]3O)[C@H](N)C[C@@H]2N)[C@@H](O)[C@H](O)[C@H]1O` [Kanamycin A sulfate] (20 µM), the “fold change of Cadaverine concentration” value is 0.97. In the case of `CN[C@@H]1[C@H](O)[C@H](NC)[C@H]2O[C@@]3(O)C(=O)C[C@@H](C)O[C@H]3O[C@@H]2[C@H]1O` [Spectinomycin dihydrochloride] (20 µM), the “fold change of Cadaverine concentration” value was 0.95. Turning to `CCOC(=O)c1ccc(C#Cc2ccc3c(c2)C(C)(C)CCS3)nc1` [Tazarotene] (20 µM), the “fold change of Cadaverine concentration” value is 0.942.

These data come from the supplement of paper PMC12494721.
